In PubChem BioAssay (NCI):
Compounds without any hit were thinned out: in the full panel of roughly 79,000, 15% have a hit. Unmarked numbers belong to inactive results. The source made the active and inactive calls. Cut-off read from the data, not from the text of the source: active = growth inhibition above about 70%; inactive = the rest.

Experiment: NCI Yeast Anticancer Drug Screen. Data for the mec2-1 strain (AID 157)
Conditions: S. cerevisiae mec2-1 strain, at 5.0 µM (retest, dose inferred, filed as 0.5), hits give high values
Summary of the method: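 Each compound was tested on mec2-1 yeast, a strain altered in DNA damage repair or cell cycle control. Growth inhibition is reported relative to vehicle.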

| SMILES | growth inhibition |
| --- | --- |
| Cc1cc(NCCCCCCCNc2cc(C)nc3cc(N)ccc23)c2ccc(N)cc2n1 | -11% |
| C[C@]12CC[C@H]3[C@@H](CCC4=CC(=O)CC[C@@]43C)[C@@H]1CC[C@@H]2C(=O)C=O | 6% |
| COc1cc2c[n+](C)c3c4cc(OC)c(OCc5ccccc5)cc4c(OCc4ccccc4)cc3c2cc1OC | 14% |
| Nc1ncnc2c1c(-c1ccc(Cl)cc1)cn2-c1ccccc1 | 11% |
| Cc1c[nH]c2nc(C)n(-c3ccccc3)c(=N)c12 | 1% |
| COc1ccc(Cc2ccc3c(C)cc(Cl)nc3c2)cc1 | -8% |
| COC(=O)c1ccc(NCc2c(O)ccc(O)c2Br)cc1Cl | 14% |
| CC1=CC(=O)c2c(O)c3c(c(O)c2C1=O)C1C(O)C(C3=O)C23C(=O)c4c(O)c(C)cc(O)c4C(O)=C2C(=O)CC(O)C13 (stereo not drawn) | 7% |
| CC(C)(O)[C@H](CCO)O[Si](c1ccccc1)(c1ccccc1)C(C)(C)C | 18% |
| COC(=O)/C(C#N)=C(/SC)N(C)C | 8% |
| N#CC(C(=O)CCCC(=O)Nc1ccc(Cl)cc1)c1ccccc1Cl (stereo not drawn) | -1% |
| FC(F)(F)c1cccc(Nc2ccc3cnc4ccccc4c3c2)c1 | -19% |
| CN1C(/C=C/c2ccc(O)c3ncccc23)CCC2CCCC(O)C21 (stereo not drawn) | 26% |
| N#CC1(C#N)C(C#N)(C#N)C12CCCC2 | 4% |
| O=C1C(Cl)=C(Cl)C(=O)C2=C1CC(Cl)C(Cl)C2 (stereo not drawn) | 90% (active) |
| N#CC(/C=C/c1ccccc1)(NO)Nc1cccc(Cl)c1 (stereo not drawn) | 32% |
| O=C(O)c1ccccc1C(c1ccccc1)c1ccccc1 | -8% |
| OCC1(c2ccccc2)OC1c1ccccc1 (stereo not drawn) | -50% |
| COc1ccc(NS(=O)(=O)c2ccc(F)cc2)cc1 | 1% |
| CCn1c2nc(=O)n(C)c(=O)c-2[n+]([O-])c2cc(C)ccc21 | 8% |

| SMILES | growth inhibition |
| --- | --- |
| O=[N+]([O-])C(=C(Nc1ccccc1)Nc1ccccc1)C(Cl)=C(Cl)Cl | 98% (active) |
| CCC/C(=N\NC(=S)N(C)C)c1ccccn1 | 97% (active) |
| O=C(CSc1cc[o+]cc1)c1cccc([N+](=O)[O-])c1 | 2% |
| CC12CCC(c3sc(N)c(C#N)c31)C2(C)C (stereo not drawn) | -2% |
| N#CC(C#N)=C(C1CC1)C1CC1 | -42% |
| Cc1c(N=Nc2cccc(F)c2)c(-c2ccccc2)nn1C(N)=S | 1% |
| CN1COc2c(Cl)cc(Cl)cc2C1 | -2% |
| O=C1CCCCO1 | -1% |
| Nc1cc2c(cc1/C=C(\C(=O)O)c1ccccc1)OCO2 | -11% |
| Cc1cc2c(cc1C)C(=O)OC2=O | -1% |
| C(/Cc1ccc2c(c1)OCO2)=N\NC1=NCCCCN1 | -3% |
| CCCCCCCCN(CCCCCCCC)CC(O)c1cc(-c2ccc(OC)cc2)nc2cc(Cl)ccc12 (stereo not drawn) | 8% |
| Cc1cc(C(=O)CBr)c(CN2C(=O)c3ccccc3C2=O)c(=O)n1C | 49% |
| O=C(O)c1ccccc1-c1c2ccc(=O)c(Br)c-2oc2c(Br)c(O)ccc12 | 42% |
| O=C(Nc1cccc(NC(=O)c2cc(=O)c3ccccc3o2)n1)c1cc(=O)c2ccccc2o1 | 13% |
| COC(=O)c1nc(=S)[nH]c(C(=O)OC)c1C(=O)c1ccc([N+](=O)[O-])cc1 | -8% |
| COC1/C=C\C=C(/C)C(=O)Nc2cc3nc4cc(Br)ccc4oc-3c(c2=O)CC(C)CC(OC)C(O)C(C)/C=C(\C)C1OC(N)=O (stereo not drawn) | 81% (active) |
| NC(=S)C(=S)N/C=C(/c1ccc(Cl)cc1)S(=O)(=O)Cc1ccc(Cl)cc1 | -17% |
| O=C(Cc1ccccc1)c1ccccc1C(=O)NNc1ccccc1 | -5% |

Same assay, conditions: S. cerevisiae mec2-1 strain, at 50.0 µM (retest, dose inferred, filed as 5.0), hits give high values

| SMILES | growth inhibition |
| --- | --- |
| Cc1cc(NCCCCCCCNc2cc(C)nc3cc(N)ccc23)c2ccc(N)cc2n1 | 76% (active) |
| C[C@]12CC[C@H]3[C@@H](CCC4=CC(=O)CC[C@@]43C)[C@@H]1CC[C@@H]2C(=O)C=O | 36% |
| COc1cc2c[n+](C)c3c4cc(OC)c(OCc5ccccc5)cc4c(OCc4ccccc4)cc3c2cc1OC | 93% (active) |
| Nc1ncnc2c1c(-c1ccc(Cl)cc1)cn2-c1ccccc1 | 52% |
| Cc1c[nH]c2nc(C)n(-c3ccccc3)c(=N)c12 | -3% |
| COc1ccc(Cc2ccc3c(C)cc(Cl)nc3c2)cc1 | 87% (active) |
| COC(=O)c1ccc(NCc2c(O)ccc(O)c2Br)cc1Cl | 99% (active) |
| CC1=CC(=O)c2c(O)c3c(c(O)c2C1=O)C1C(O)C(C3=O)C23C(=O)c4c(O)c(C)cc(O)c4C(O)=C2C(=O)CC(O)C13 (stereo not drawn) | 98% (active) |
| CC(C)(O)[C@H](CCO)O[Si](c1ccccc1)(c1ccccc1)C(C)(C)C | 98% (active) |
| COC(=O)/C(C#N)=C(/SC)N(C)C | 15% |
| N#CC(C(=O)CCCC(=O)Nc1ccc(Cl)cc1)c1ccccc1Cl (stereo not drawn) | 6% |
| FC(F)(F)c1cccc(Nc2ccc3cnc4ccccc4c3c2)c1 | 97% (active) |
| CN1C(/C=C/c2ccc(O)c3ncccc23)CCC2CCCC(O)C21 (stereo not drawn) | 95% (active) |
| N#CC1(C#N)C(C#N)(C#N)C12CCCC2 | 54% |
| O=C1C(Cl)=C(Cl)C(=O)C2=C1CC(Cl)C(Cl)C2 (stereo not drawn) | 99% (active) |
| N#CC(/C=C/c1ccccc1)(NO)Nc1cccc(Cl)c1 (stereo not drawn) | 99% (active) |
| O=C(O)c1ccccc1C(c1ccccc1)c1ccccc1 | 44% |
| OCC1(c2ccccc2)OC1c1ccccc1 (stereo not drawn) | -27% |
| COc1ccc(NS(=O)(=O)c2ccc(F)cc2)cc1 | -12% |
| CCn1c2nc(=O)n(C)c(=O)c-2[n+]([O-])c2cc(C)ccc21 | 33% |

| SMILES | growth inhibition |
| --- | --- |
| O=[N+]([O-])C(=C(Nc1ccccc1)Nc1ccccc1)C(Cl)=C(Cl)Cl | 100% (active) |
| CCC/C(=N\NC(=S)N(C)C)c1ccccn1 | 99% (active) |
| O=C(CSc1cc[o+]cc1)c1cccc([N+](=O)[O-])c1 | 87% (active) |
| CC12CCC(c3sc(N)c(C#N)c31)C2(C)C (stereo not drawn) | -25% |
| N#CC(C#N)=C(C1CC1)C1CC1 | 94% (active) |
| Cc1c(N=Nc2cccc(F)c2)c(-c2ccccc2)nn1C(N)=S | 98% (active) |
| CN1COc2c(Cl)cc(Cl)cc2C1 | 45% |
| O=C1CCCCO1 | -3% |
| Nc1cc2c(cc1/C=C(\C(=O)O)c1ccccc1)OCO2 | -8% |
| Cc1cc2c(cc1C)C(=O)OC2=O | -1% |
| C(/Cc1ccc2c(c1)OCO2)=N\NC1=NCCCCN1 | -5% |
| CCCCCCCCN(CCCCCCCC)CC(O)c1cc(-c2ccc(OC)cc2)nc2cc(Cl)ccc12 (stereo not drawn) | 86% (active) |
| Cc1cc(C(=O)CBr)c(CN2C(=O)c3ccccc3C2=O)c(=O)n1C | 99% (active) |
| O=C(O)c1ccccc1-c1c2ccc(=O)c(Br)c-2oc2c(Br)c(O)ccc12 | 99% (active) |
| O=C(Nc1cccc(NC(=O)c2cc(=O)c3ccccc3o2)n1)c1cc(=O)c2ccccc2o1 | 13% |
| COC(=O)c1nc(=S)[nH]c(C(=O)OC)c1C(=O)c1ccc([N+](=O)[O-])cc1 | 64% |
| COC1/C=C\C=C(/C)C(=O)Nc2cc3nc4cc(Br)ccc4oc-3c(c2=O)CC(C)CC(OC)C(O)C(C)/C=C(\C)C1OC(N)=O (stereo not drawn) | 96% (active) |
| NC(=S)C(=S)N/C=C(/c1ccc(Cl)cc1)S(=O)(=O)Cc1ccc(Cl)cc1 | 99% (active) |
| O=C(Cc1ccccc1)c1ccccc1C(=O)NNc1ccccc1 | 6% |
